Consider 8 compounds from PubChem BioAssay.

Active and inactive are the calls of the source. Unless noted, no rule for the calls is given here.

The test system of test [1] is Wnt5a (protein binding on small-molecule microarray). Kind of test: small molecules binding Wnt5a protein – biophysical, small-molecule microarray, 635/667 nm fluorescence, primary screen (AID 1142).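 Also: fluorescence read at 667 nm with signal to noise per printed feature.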 To be noted: 635 nm fluorescence, higher = more signal.
A short description of test [2]: ATP-based viability of Huh7 replicon cells – cell-based, CellTiter-Glo luminescence, basal, 48 h, cytotoxicity control for HCV replication inhibitor project, primary screen (AID 1143).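 Also: Huh7 hepatoma cells carrying a hepatitis C replication reporter with no stimulus; test concentration not given here.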 To be noted: higher = more signal, called active from +8 up or from −8 down.
Test [3] is described as follows: Pseudomonas biofilm growth suppression – PAO1 strain, BacTiter-Glo luminescence, LB-PBS, primary screen (AID 1144). The note with it: P. aeruginosa PAO1 biofilm, 12 h, higher = more signal.
Test [4] can be described thus: basal CRE-LacZ reporter activity in PC12 – cell-based, unstimulated, primary screen (AID 1145). The note with it: no forskolin, luminescence, 4.5 h, higher = more signal, called active from +8 up or from −8 down.
Test [5] is described as follows: forskolin-driven CRE-LacZ activity in PC12 – cell-based, CRE-LacZ reporter, forskolin-stimulated, primary screen (AID 1146).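 Also: PC12 cells with 6xCRE LacZ reporter stimulated by forskolin 10 µM; beta-galactosidase reporter signal reflecting CREB driven transcription.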 To be noted: luminescence, 4.5 h, higher = more signal, called active from +8 up or from −8 down.
The target in test [6] is Streptavidin (Streptomyces avidinii) (UniProt P22629). The test can be described thus: compounds binding control protein streptavidin – biophysical, small-molecule microarray, 635/667 nm fluorescence, artefact control for SMM compound annotation, primary screen (AID 1147).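 Also: signal reflects streptavidin binding to arrayed compounds as a control protein.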 To be noted: higher = more signal.
Test [7] in a line: probe aInhba binding on compound microarray – biochemical, small-molecule microarray, 635/667 nm fluorescence, primary screen (AID 1148).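 Also: score merges 667nm spot fluorescence with signal-to-noise for antibody binding to printed compounds.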 To be noted: higher = more signal.
For test [8], the target named is Torsin-1A (Homo sapiens) (UniProt O14656). The test can be described thus: TOR1A wild-type binding on microarray – cell lysate, small-molecule microarray, lysate, 635/667 nm, primary screen (AID 1149). The note with it: COS7 hTOR1A-WT lysate, 635 nm fluorescence, higher = more signal.
The target is the same in test [9]. The test can be described thus: torsin A mutant lysate binding on microarrays – cell lysate, small-molecule microarray, COS7 lysate, 635/667 nm fluorescence, primary screen (AID 1150).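 Also: score pools 667 nm emission and signal to noise measuring lysate protein binding.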 The note with it: COS7 hTOR1A mutant lysate, 635 nm fluorescence, higher = more signal.
The test system of test [10] is Sonic hedgehog protein (Shh). Kind of test: Sonic hedgehog microarray binding compounds – biochemical, small-molecule microarray, 635/667 nm fluorescence, primary screen (AID 1151).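 Also: Shh protein binding to compounds spotted on small-molecule microarray slides; score combines spot fluorescence intensity with signal-to-noise across triplicate slides.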 To be noted: 635 nm fluorescence, higher = more signal.
Test [11] in a line: optical density shifts of acrAB sulA E. coli – strain DRC41, OD650, 48 h, E. coli filamentation inducer project, primary screen (AID 1152).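 Also: E. coli MC1000 strain DRC41 lacking acrAB efflux pump and sulA.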 The note with it: higher = more signal, called active from +8 up or from −8 down.
Test [12] is described as follows: probe aLefty1 binding on compound microarray – biochemical, small-molecule microarray, 635/667 nm fluorescence, primary screen (AID 1153).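 Also: score merges spot fluorescence with signal-to-noise ratio from the scanned slide images.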 The note with it: higher = more signal.
Test [13] is described as follows: plasmodial surface anion channel blockers, osmotic lysis – cell-based, P. falciparum Indochina, OD700, 1 h, primary screen (AID 1154). To be noted: P. falciparum Indochina infected RBC osmotic lysis, higher = more signal, called active from +8 up or from −8 down.
Test [14] in a line: plasmodial surface anion channel blockers, osmotic lysis – cell-based, P. falciparum Indochina, OD700, 2 h, primary screen (AID 1155).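 Also: lysis reports solute entry through the parasite surface anion channel PSAC.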 To be noted: P. falciparum Indochina infected erythrocytes, higher = more signal, called active from +8 up or from −8 down.
Test [15] in a line: changes in parasitized red cell lysis, either direction – P. falciparum Indochina, OD700, 3 h, PSAC antagonist project, primary screen (AID 1156). The note with it: P. falciparum-infected erythrocytes, osmotic lysis, higher = more signal, called active from +8 up or from −8 down.
A short description of test [16]: plasmodial surface anion channel blockers, osmotic lysis – cell-based, P. falciparum Indochina, OD700, 18 h, primary screen (AID 1157). To be noted: P. falciparum Indochina infected erythrocytes, osmotic lysis OD700, 18 h; higher = more signal, called active from +8 up or from −8 down.
The nature of test [17]: S6 kinase pathway phospho-S6 level changes – cell-based, A549, cytoblot, luminescence, serum-stimulated, primary screen (AID 1158).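 Also: serum-stimulated A549 lung adenocarcinoma cells; signal is phosphorylated S6 detected by cytoblot immunostaining with HRP secondary.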 The note with it: 5 h, higher = more signal.
In test [18] the target is NADPH oxidase 2 (Homo sapiens) (UniProt P04839). Kind of test: compounds shifting NOX2 Amplex Red fluorescence – cell-based, HEK293-NOX2, PMA-stimulated, NOX inhibitor project, primary screen (AID 1159). Also: test concentration not given here. The note with it: 45 min, higher = more signal, called active from +8 up or from −8 down.
Test [19] concerns the target NADPH oxidase 4 (Homo sapiens) (UniProt Q9NPH5). The test can be described thus: compounds shifting NOX4 Amplex Red fluorescence – cell-based, HEK293-NOX4, tetracycline-induced, NOX inhibitor project, primary screen (AID 1160). The note with it: HEK293-NOX4, Amplex Red H2O2 fluorescence, 45 min; higher = more signal, called active from +8 up or from −8 down.
Test [20] concerns the target NADPH oxidase 5 (Homo sapiens) (UniProt Q96PH1). Kind of test: compounds shifting NOX5 Amplex Red fluorescence – cell-based, HEK293-NOX5, NOX inhibitor project, primary screen (AID 1161). The note with it: HEK293-NOX5, ionomycin, 45 min, higher = more signal.

Chain of Streptavidin (Streptomyces avidinii) (P22629 whole entry, looked up): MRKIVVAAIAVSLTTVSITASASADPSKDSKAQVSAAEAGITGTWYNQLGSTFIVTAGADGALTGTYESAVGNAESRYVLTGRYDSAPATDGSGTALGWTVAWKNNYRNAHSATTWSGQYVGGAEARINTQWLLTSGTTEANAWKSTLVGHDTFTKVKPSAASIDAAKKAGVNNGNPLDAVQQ
Chain of NADPH oxidase 2 (Homo sapiens) (P04839 whole entry, looked up): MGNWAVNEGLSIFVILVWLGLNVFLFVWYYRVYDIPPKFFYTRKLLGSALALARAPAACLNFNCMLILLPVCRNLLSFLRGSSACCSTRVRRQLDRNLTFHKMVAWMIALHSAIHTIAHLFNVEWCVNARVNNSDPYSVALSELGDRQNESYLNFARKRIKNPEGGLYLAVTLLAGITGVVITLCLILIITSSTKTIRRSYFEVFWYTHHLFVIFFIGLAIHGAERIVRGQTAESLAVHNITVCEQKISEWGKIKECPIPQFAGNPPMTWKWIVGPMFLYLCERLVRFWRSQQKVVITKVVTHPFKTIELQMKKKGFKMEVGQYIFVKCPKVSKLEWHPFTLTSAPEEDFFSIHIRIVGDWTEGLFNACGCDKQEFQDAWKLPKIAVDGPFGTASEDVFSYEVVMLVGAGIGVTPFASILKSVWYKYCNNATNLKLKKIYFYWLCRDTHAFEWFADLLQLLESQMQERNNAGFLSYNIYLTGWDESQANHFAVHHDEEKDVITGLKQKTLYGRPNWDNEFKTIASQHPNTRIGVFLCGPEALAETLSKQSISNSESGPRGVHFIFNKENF
Chain of Torsin-1A (Homo sapiens) (O14656 whole entry, looked up): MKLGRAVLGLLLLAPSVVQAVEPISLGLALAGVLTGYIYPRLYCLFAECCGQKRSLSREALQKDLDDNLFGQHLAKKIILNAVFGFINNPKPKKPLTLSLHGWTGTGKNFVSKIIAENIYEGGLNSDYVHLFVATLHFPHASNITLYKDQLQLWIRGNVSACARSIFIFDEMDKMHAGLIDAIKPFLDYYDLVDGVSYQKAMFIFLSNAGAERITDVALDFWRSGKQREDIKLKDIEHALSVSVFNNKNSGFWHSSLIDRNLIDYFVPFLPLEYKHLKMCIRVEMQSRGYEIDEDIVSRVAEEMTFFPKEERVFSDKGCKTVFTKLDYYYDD
Chain of NADPH oxidase 5 (Homo sapiens) (Q96PH1 whole entry, looked up): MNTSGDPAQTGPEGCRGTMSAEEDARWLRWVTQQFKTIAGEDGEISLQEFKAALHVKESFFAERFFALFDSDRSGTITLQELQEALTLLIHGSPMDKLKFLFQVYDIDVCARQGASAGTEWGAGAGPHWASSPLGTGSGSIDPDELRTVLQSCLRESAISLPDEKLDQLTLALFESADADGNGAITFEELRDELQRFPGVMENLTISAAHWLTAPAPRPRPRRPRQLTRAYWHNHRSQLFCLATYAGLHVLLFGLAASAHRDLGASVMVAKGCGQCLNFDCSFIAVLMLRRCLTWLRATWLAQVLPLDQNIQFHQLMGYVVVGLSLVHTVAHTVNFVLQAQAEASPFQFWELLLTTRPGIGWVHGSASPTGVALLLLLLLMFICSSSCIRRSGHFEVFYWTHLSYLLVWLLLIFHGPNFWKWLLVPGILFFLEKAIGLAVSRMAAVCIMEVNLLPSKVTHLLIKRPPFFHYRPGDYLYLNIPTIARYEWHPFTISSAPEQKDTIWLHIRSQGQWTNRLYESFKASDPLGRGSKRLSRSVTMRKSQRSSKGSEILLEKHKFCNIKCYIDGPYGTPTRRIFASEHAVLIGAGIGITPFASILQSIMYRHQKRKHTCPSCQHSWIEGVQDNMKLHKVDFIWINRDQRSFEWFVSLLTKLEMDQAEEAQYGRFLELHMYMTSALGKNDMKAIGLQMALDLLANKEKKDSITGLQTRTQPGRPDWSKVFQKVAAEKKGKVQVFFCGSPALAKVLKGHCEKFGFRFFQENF
Chain of NADPH oxidase 4 (Homo sapiens) (Q9NPH5 whole entry, looked up): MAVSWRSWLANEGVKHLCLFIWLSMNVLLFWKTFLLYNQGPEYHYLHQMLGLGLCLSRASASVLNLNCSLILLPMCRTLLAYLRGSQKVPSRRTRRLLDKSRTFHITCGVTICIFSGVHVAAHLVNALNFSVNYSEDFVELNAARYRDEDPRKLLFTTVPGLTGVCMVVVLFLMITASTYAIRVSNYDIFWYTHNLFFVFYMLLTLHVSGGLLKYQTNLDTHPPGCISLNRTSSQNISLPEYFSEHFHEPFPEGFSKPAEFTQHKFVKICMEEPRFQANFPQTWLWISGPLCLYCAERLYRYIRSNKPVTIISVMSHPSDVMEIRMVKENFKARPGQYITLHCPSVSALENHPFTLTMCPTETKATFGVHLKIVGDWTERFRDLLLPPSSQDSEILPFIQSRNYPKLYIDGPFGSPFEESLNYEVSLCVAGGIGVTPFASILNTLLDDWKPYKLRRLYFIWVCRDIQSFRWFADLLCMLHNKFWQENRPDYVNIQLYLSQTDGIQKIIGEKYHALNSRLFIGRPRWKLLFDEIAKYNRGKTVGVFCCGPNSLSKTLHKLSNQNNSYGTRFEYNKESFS

In the case of `CO[C@H]1COC(=O)CCC[C@H](C)[C@H](OC)COC(=O)CC=C[C@@H]1C`, the composite z-score in test [1] is -0.225; in [6] it was 0.116; in [7] it was -0.154; in test [8], 1.78; in [9], 1.64; in test [10], 1.79. In test [12], the composite z-score is -0.0626. The z-score was -1.15 (inactive) in test [2]; -0.339 (inactive) in test [3]; -1.29 (inactive) in test [4]; -0.46 (inactive) in [5]; 0.928 (inactive) in test [11]; -0.972 (inactive) in test [13]. Besides, the z-score in test [14] was -1.26 (inactive); in [15], 0.232 (inactive); in test [16], -1.45 (inactive); in test [17], 1.18; in test [18], -0.0777 (inactive); in test [19], 0.862 (inactive). Further, the z-score in [20] was 0.381.

With `CCN1C(=O)[C@H]2[C@H]3[C@H](O)[C@H](O)CC(=NO[C@@H]4O[C@H](COC(C)=O)[C@@H](OC(C)=O)[C@H](OC(C)=O)[C@H]4OC(C)=O)[C@@H]3CC[C@H]2C1=O`, the composite z-score in [1] was 0.352; in test [6], 0.0251; in [7], -0.0221; in [8], 0.331; in [9], 0.0248; in [10] it was 1.03. For the same compound, in [12], the composite z-score is 0.227. Moreover, the z-score in [2] is 0.772 (inactive); in test [3], 1.22 (inactive); in [4], -0.882 (inactive); in test [5], 0.171 (inactive); in test [11], 0.59 (inactive); in test [13], 0.202 (inactive). In addition, the z-score in [14] is 0.195 (inactive); in test [15] it was -0.519 (inactive); in test [16], 0.319 (inactive); in test [17] it was -0.639; in [18], 0.357 (inactive); in test [19], 0.722 (inactive). For the same compound, the z-score in test [20] is -0.0344.

Take `COC(=O)C1=C(C)N(Cc2ccccc2)C2=C3C(=O)OCC[C@@H]3[C@@](O)(C(=O)OC)C(=O)N2[C@@H]1c1ccccc1`: the composite z-score in test [1] was 0.226; in test [6], 0.299; in test [7], -0.0221; in [8], -0.154; in test [9], 0.319; in [10] it was 0.404. Moreover, in [12], the composite z-score is -0.286. The z-score in test [2] was -0.0119 (inactive); in test [3] it was -0.356 (inactive); in [4] it was 4.9 (inactive); in test [5], -1.1 (inactive); in [11], 0.884 (inactive); in test [13], 0.121 (inactive). Further, the z-score in test [14] is 0.132 (inactive); in test [15], 0.0954 (inactive); in test [16], 0.126 (inactive); in test [17], 0.0012; in [18], 0.0769 (inactive); in test [19], -0.0428 (inactive). The z-score in test [20] was 0.251.

Take `Cc1cc2c(nc1C)CCCCN2CC(O)CN1CCCc2nc(-c3ccc(Br)cc3)ccc21` (stereo not given): the composite z-score in [1] was determined as 0.0684; in test [6] it was 0.639; in test [7], 0.0541; in test [8], 0.0636; in test [9] it was 0.154; in test [10], 1.1. Further, in test [12], the composite z-score turned out to be 0.345. For the same compound, the z-score in test [2] is 0.304 (inactive); in test [3] it was -0.708 (inactive); in test [4], 0.744 (inactive); in test [5], 0.597 (inactive); in [11], 0.453 (inactive); in [13], 4.88 (inactive). The z-score in test [14] was 0.0477 (inactive); in test [15] it was 0.0577 (inactive); in [16], 0.148 (inactive); in [17], 0.75; in test [18], 1.88 (inactive); in [19] it was 0.175 (inactive). Also, the z-score in test [20] was 0.616.

`CC=CC1=C(CO)[C@H](O)[C@H]2O[C@H]2[C@@H]1O`: the composite z-score worked out at 0.0984 in test [1]; 0.162 in test [6]; 1.37 in test [7]; 0.587 in test [8]; 0.131 in [9]; 0.875 in test [10]. Moreover, the composite z-score in [12] is -0.106. The z-score in [2] was -0.0795 (inactive); in test [3], -0.549 (inactive); in [4] it was -0.525 (inactive); in test [5], 1.26 (inactive); in [11] it was -0.412 (inactive); in test [13] it was -0.312 (inactive). In addition, the z-score in test [14] is 0.367 (inactive); in [15], -0.242 (inactive); in [16], 0.172 (inactive); in test [17] it was -0.325; in [18], 0.623 (inactive); in test [19], -0.191 (inactive). The z-score in test [20] was 0.109.

With `CC(=O)OC[C@H]1O[C@H](CC=NO[C@H](C)c2cn([C@@H]3COC[C@H]3O)nn2)C=C[C@@H]1OC(C)=O`, the composite z-score is 0.104 in test [1]; 0.182 in test [6]; -0.0494 in test [7]; -0.0469 in test [8]; -0.108 in test [9]; 0.165 in [10]. In addition, the composite z-score in test [12] was -0.27. The z-score in test [2] was -0.29 (inactive); in [3] it was -0.745 (inactive); in test [4], -0.724 (inactive); in test [5], -0.538 (inactive); in test [11], -0.676 (inactive); in test [13], -0.279 (inactive). In addition, the z-score in [14] was -1.7 (inactive); in test [15] it was -0.115 (inactive); in test [16], -1.7 (inactive); in test [17], 1.22; in [18] it was -1.01 (inactive); in test [19], 0.127 (inactive). Besides, in [20], the z-score was determined as 0.0052.

As to `CCOC(=O)[C@H](Cc1ccccc1)NC(=O)CCC1CC(OC(=O)NCc2cccc3ccccc23)CC2(CCCC(COC(=O)NCCc3ccccc3OC)O2)O1` (stereo not given in full), the composite z-score in test [1] was 0.201; in [6], 0.486; in test [7], -0.0552; in [8], 0.265; in [9], 0.0946; in test [10] it was 1.1. In [12], the composite z-score was -0.101. Further, the z-score in test [2] was -0.534 (inactive); in test [3], 0.0213 (inactive); in test [4], 0.104 (inactive); in test [5] it was -0.745 (inactive); in test [11], -0.0287 (inactive); in [13] it was -0.623 (inactive). Besides, the z-score was 0.185 (inactive) in [14]; -0.602 (inactive) in test [15]; 0.0286 (inactive) in test [16]; -0.352 in test [17]; 0.884 (inactive) in test [18]; 1.15 (inactive) in test [19]. In addition, in [20], the z-score came to 1.06.

As to `CC(CCC(=O)OC[C@H]1O[C@H](C#Cc2ccccc2)C=C[C@@H]1Oc1ccc(C)cc1)=NO[C@@H](C)c1cc(-c2c(C)cc(C)cc2C)no1`, the composite z-score in test [1] is -0.693; in [6], -0.831; in test [7], -0.242; in [8] it was -2.59; in [9], -1.74; in [10], -0.719. For the same compound, in [12], the composite z-score was -0.0929. Besides, the z-score is -0.629 (inactive) in test [2]; -0.702 (inactive) in test [3]; 0.085 (inactive) in [4]; 1.02 (inactive) in test [5]; 0.357 (inactive) in test [11]; 1.34 (inactive) in test [13]. The z-score in test [14] is 0.674 (inactive); in [15], 1.23 (inactive); in [16], 0.221 (inactive); in test [17] it was 0.814; in test [18], 0.731 (inactive); in test [19], 0.344 (inactive). The z-score in test [20] turned out to be 0.287.
